A selection: hits, their analogues and other compounds. The true share with any hit is near 3.8%.
TGFb inhibitor: TGF-b pathway inhibition; Potency, µM (highest dose often 46.1 µM), inactives show at the top dose activity, negative = inhibition, usual class: inhibitors; HepG2 CAGA-GFP TGF-b/SMAD3 reporter, GFP fluorescence, 18 h; TGF-beta stimulated, 500 pg/mL final; 410,000 compounds, 1.2% hits; further: on the % scale 0 is the no-effect control and ±100 the full control effect; nearly all actives have a fitted effect of over 65% in size
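Read-out: total well GFP (ex488/em500-530) summed from mean per-cell fluorescence. Cells: HEPG2 CAGA-GFP, 1% FBS DMEM, 18 h at 37 degrees C with 500 pg/mL final TGF-beta. Unstimulated wells served as the full-inhibition control; stimulated DMSO wells = 0%.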
ATXN2 expr inh: inhibitors of ATXN2 expression. AID 1745845. HEK-293 ATXN2-luciferase reporter, luminescence, 24 h. 360,000 compounds, 0.72% hits. Potency, µM (highest dose often 57 µM), for inactives: top-dose activity change, negative = inhibition, actives largely listed as inhibitors; further: on the % scale 0 is the no-effect control and ±100 the full control effect; nearly all actives have a fitted effect of over 55% in size
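ATXN2-luciferase reporter cells (luciferase flanked by upstream and downstream ATXN2 gene portions) were treated 24 h at 37 °C with compounds at up to 57 uM. SteadyGlo luminescence gave expression; GF-AFC fluorescence gave viability.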
HepG2 viability: HepG2 cytotoxicity, counter-screen for TGF-b inhibitors | HepG2 CAGA-GFP viability, ATP luminescence, 18 h | Potency, µM (highest dose often 46.1 µM), inactives show top-dose activity change, negative = cytotoxicity, most hits filed as cytotoxic | 410,000 compounds, 0.76% hits | AID 588856
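HepG2 CAGA-GFP cells (1000/well, DMEM with 1% FBS) received compound, then TGF-beta at 500 pg/mL final, and were incubated 18 hours at 37 degrees C. Viability was read by CellTiter-Glo luminescence. Media-only wells were set as complete cell-killing and DMSO as no toxicity.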
HT1080NT lethal: kills 2HG-producing HT-1080-NT fibrosarcoma cells | HT-1080-NT fibrosarcoma viability, CellTiter-Glo ATP luminescence, 48 h | Potency, µM (doses to about 46.1 µM), without a hit: at the top dose activity, negative = less viability, hits mostly cytotoxic | 360,000 compounds, 1.6% hits;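 further: NT is the 2HG producing partner of a matched IDH1 knockdown line; 0% = DMSO-treated cells and -100% = media-only wells without cells; nearly all actives have a fitted effect of over 55% in size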
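Toxicity toward the 2HG-producing NT line was scored as %Activity, normalised to DMSO and no-cell wells, from CellTiter-Glo luminescence after 48 hours' treatment.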
HT1080 IDH1KD tx: HT-1080 IDH1 knockdown cell toxicity (counter line) | HT-1080 IDH1 knockdown viability, ATP luminescence, 48 h | Potency, µM (top dose mostly 46.1 µM), for inactives: at the top dose activity, negative = toxicity, usual class: cytotoxic | 360,000 compounds, 2% hits | AID 686971;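 further: 0% = DMSO wells and -100% = cell-free medium wells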
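Assay cells: HT-1080 with IDH1 knockdown, 750 per well, RPMI/5% FBS. Exposure: 48 h at 37 °C following 2 h pre-incubation. Read: CellTiter-Glo luminescence; fitted concentration-response, curve class assigned.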
ATXN viability: viability counter-screen for ATXN expression inhibitors; Potency, µM (titrated, usually from 56.7 µM), usual class: cytotoxic; AID 651635; 400,000 compounds, 0.49% hits; S2 cells (HEK-293 line with an ATXN2-luciferase reporter) viability, CellTiter-Fluor protease fluorescence, 24 h; further: nearly all actives have a fitted effect of over 40% in size
An asterisk follows results filed as active; i = inactive; ? = inconclusive; / = not tested or not shown. The call rests on the fitted dose curve; in most records, active means well fitted curve in the direction sought with a large enough effect; inconclusive means small, poorly fitted or top-dose-only effect, or another doubt; inactive means no such curve, though single readings can be large; an effect the other way counts as inactive or inconclusive. Potency means the concentration at half of the fitted maximal effect.

SMILES | TGFb inhibitor | ATXN2 expr inh | HepG2 viability | HT1080NT lethal | HT1080 IDH1KD tx | ATXN viability
CC[C@H](C)[C@H]1O[C@]2(CC[C@@H]1C)C[C@@H]1C[C@@H](CC=C(C)[C@@H](O[C@H]3C[C@H](OC)[C@@H](O[C@H]4C[C@H](OC)[C@@H](O)[C@H](C)O4)[C@H](C)O3)[C@@H](C)C=CC=C3CO[C@@H]4[C@H](O)C(C)=C[C@@H](C(=O)O1)[C@]34O)O2 | 3.2µM* | 3.5µM* | 3.5µM* | 2.9µM* | 4.1µM* | 3.5µM*
Brc1ccc(-c2ccc(CNCCSc3nnnn3-c3ccccc3)o2)cc1 | ? | -23% | -49% | / | / | i
Nc1ccc(/C=C/C(=O)c2ccco2)cc1 | -1% | 16% | -15% | 12% | 1% | i
COC(=O)C1=C(N)Oc2cc(N(C)C)ccc2C1c1ccccc1OC (stereo not given) | -23% | -23% | -20% | ? | 4.1µM* | i
NC(=S)N/N=C1\CCOc2ccc(Cl)cc21 | 8.9µM* | / | -58% | -16% | -15% | /
CCN1CCCC1CNC(=O)c1cnn(-c2ncc3c(n2)-c2ccc(OC)cc2CC3)c1C1CC1 (stereo not given) | / | / | / | / | / | i
Cc1cc(N/N=C/c2ccccc2)nc(NCc2ccccc2)n1 | ? | 22% | -20% | -20% | -5% | i
COc1ccc(NC(=O)CSc2oc(-c3ccc(F)cc3)nc2S(=O)(=O)c2ccc(C)cc2)c(OC)c1 | -30% | 16% | -6% | / | / | i
CC(NC(=O)Nc1ccc(Cl)c(Cl)c1)C(c1ccccc1)N1CCOCC1 (stereo not given) | ? | ? | -51% | 23µM* | ? | ?
COc1cccc(OCC(O)CN2CCC(CN3C(=O)c4cccc5cccc(c45)C3=O)CC2)c1 (stereo not given) | ? | ? | 14µM* | 18µM* | 23µM* | ?
CCCCNc1ccc(C(F)(F)F)cc1S(=O)(=O)NCCc1ccc(F)cc1 | ? | 0% | 5µM* | ? | ? | ?
Nc1ccc2nc(-c3ccc(Cl)cc3)[nH]c2c1 | ? | ? | 13µM* | 23µM* | 21µM* | /
O=S(=O)(c1ccccc1)c1nc(-c2ccco2)oc1NCc1cccnc1 | -7% | 8% | 11µM* | 1% | 0% | i
Cc1ccc(S(=O)(=O)/N=C(\Sc2ccccc2)c2ccccc2)cc1 | -9% | 20µM* | -8% | 26% | -25% | ?
CSc1oc(-c2ccc(F)cc2)nc1S(=O)(=O)c1ccccc1 | -2% | 0% | 10% | 1% | 1% | i
CC(C)=C[C@@H]1C[C@H](C)[C@H]2CC[C@H](C)c3c(O)c(O)c(C)c1c32 | -10% | -1% | -42% | -1% | -4% | i
CCc1ccccc1NC(=O)C(=O)NCC(c1cccnc1)N1CCN(c2ccccc2F)CC1 (stereo not given) | -4% | / | -9% | / | / | /
N=c1c(S(=O)(=O)c2ccc(Br)cc2)cc2c(=O)n3ccccc3nc2n1Cc1ccco1 | 7.9µM* | / | -64% | -5% | -2% | /
Cc1ccc(C(=O)NC(=S)N2CCCC2)cc1 | 6% | 5% | 6% | -2% | 9% | i
O=C(NCc1nnnn1-c1ccc(F)cc1)c1ccc([N+](=O)[O-])o1 | 14µM* | 21% | -180% | ? | 12µM* | i
COc1ccc(NC(=O)C2Cc3c(-c4ccccc4Oc4ccccc4)ccnc3O2)cc1OC (stereo not given) | ? | ? | -15% | ? | ? | ?
CN1CCN(CC#CCn2c3ccccc3c3ccccc32)CC1 | -27% | 25µM* | -36% | ? | ? | ?
CO/N=C1\CN(c2nc3c(cc2F)c(=O)c(C(=O)O)cn3C2CC2)CC1CN (stereo not given) | / | -17% | / | / | / | i
CCNc1nc(C#N)nc(NCC)n1 | 11% | / | 1% | / | / | /
CCC(=O)NNc1ccc(Br)cc1 | -8% | -19% | 0% | 3.7µM* | 4.1µM* | i
SMILES | TGFb inhibitor | ATXN2 expr inh | HepG2 viability | HT1080NT lethal | HT1080 IDH1KD tx | ATXN viability
C/C(=N\NC(=S)NCCc1ccccc1)c1ccc(C#N)cc1 | 7% | 1% | -10% | 6.3µM* | 7.1µM* | i
CCCCOC(=O)c1ccc(-c2ccc(/C=N/NC(=S)NCC)o2)cc1 | -27% | 11% | -50% | 2.8µM* | -23% | i
CC(C)Nc1nc(NCCN2CCCC2)c2sc(-c3ccccc3)cc2n1 | ? | ? | -8% | ? | ? | i
C=C1C=C(C(F)F)n2ncc(C(=O)NCc3ccc(OC)c(OC)c3)c2N1 | -4% | / | 10% | / | / | /
O=C(COC(=O)c1ccccc1C(F)(F)F)NC(=O)NCc1ccco1 | -11% | 8% | 0% | 3% | 19% | ?
C=CCc1ccccc1OCCSc1nc(-c2ccccc2F)nc2cc(=O)[nH]n12 | 18µM* | -20% | -24% | / | / | i
O=C(Nc1ccc(N2CCN(C(=O)c3ccccc3)CC2)c(Cl)c1)c1ccc(Br)o1 | -4% | ? | -34% | 7.1µM* | ? | ?
O=C(Cn1cnc2c(NCc3ccccc3)ncnc21)NCc1ccc2c(c1)OCO2 | -2% | -30% | -30% | ? | -3% | ?
CC(C)CC1NC(=S)N(Cc2ccccc2)C1=O (stereo not given) | 5µM* | / | -38% | ? | ? | ?
Cc1ccc(C)c(C(=O)Cn2ncc(Cl)c(Cl)c2=O)c1 | ? | ? | -47% | -26% | 18µM* | 18µM*
COc1ccc(C(=O)NCCn2cc(SCC(=O)Nc3ccc(F)cc3)c3ccccc32)cc1 | ? | ? | -30% | / | / | 32µM*
CCOc1ccccc1NC(=O)/C=C/C(N)=O | ? | ? | -38% | ? | 2.8µM* | /
Cc1cc2c(c(C)c1Br)C(c1ccc3c(c1)OCO3)CC(=O)O2 (stereo not given) | 20µM* | -7% | -89% | -1% | -3% | i
CC(C)(c1ccccc1)c1ccc(OCCCN2CCNCC2)cc1 | 0% | -30% | 22µM* | -5% | 21µM* | ?
O=C(CSc1ccccn1)Nc1nonc1[N+](=O)[O-] | 11µM* | / | 13µM* | 21µM* | ? | 13µM*
CC(C)(C)c1ccc(O)c(N=Cc2cccc([N+](=O)[O-])c2)c1 | / | / | / | 5% | 12% | /
CC(=O)Nc1ccc(/C=C2\C=Cc3ccccc32)cc1 | 1% | / | -29% | / | / | /
CCOC(=O)C1=C(N)Oc2cc(O)ccc2C1c1ccccc1 (stereo not given) | ? | / | -42% | ? | ? | ?
